Source: PubChem BioAssay (NCI)
About 79,000 compounds went through this panel and 15% of them were active in at least one assay; those are over-represented in the sample as a whole. A number with no mark means an inactive call. Calls of active or inactive are those of the source. Rule as the data show it: active = growth inhibition above about 70%; inactive = the rest.

Experiments:
[1] = NCI Yeast Anticancer Drug Screen. Data for the rad52 strain (AID 147);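 also: 0% = growth of vehicle-treated control cultures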; settings: S. cerevisiae rad52 mutant growth inhibition, stronger effect = higher value
In short: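 Compounds are applied to a genetically defined yeast strain lacking normal DNA damage repair, and inhibition of growth is expressed relative to cultures given vehicle only.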

[2] = NCI Yeast Anticancer Drug Screen. Data for the wt1 strain (AID 149);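 also: 0% = growth of vehicle-treated wt1 cultures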; settings: S. cerevisiae wt1 strain (SPY 50644) growth inhibition, stronger effect = higher value
In short: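 wt1 strain grown with compound or vehicle; inhibition taken from the growth difference.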

[3] = NCI Yeast Anticancer Drug Screen. Data for the rad50EPP+ strain (AID 151);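 also: 0% = growth of vehicle-treated control cultures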; settings: S. cerevisiae rad50 mutant strain, stronger effect = higher value
In short: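 Compounds were applied to the rad50EPP+ yeast strain, which bears a defined DNA repair alteration, and growth inhibition was determined relative to vehicle-treated cultures.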

[4] = NCI Yeast Anticancer Drug Screen. Data for the mgt1 strain (AID 153); settings: S. cerevisiae mgt1 mutant growth inhibition, stronger effect = higher value
In short: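 Strain: mgt1 yeast, one of a set carrying defined DNA damage repair or cell cycle control alterations. Compound-treated growth compared with vehicle.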

[5] = NCI Yeast Anticancer Drug Screen. Data for the rad50 strain (AID 155);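 also: 0% = growth of vehicle-only cultures of the same strain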; settings: S. cerevisiae rad50 strain growth inhibition, stronger effect = higher value
In short: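 DNA repair mutant yeast, compound exposure, growth read-out; inhibition is taken relative to vehicle.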

[6] = NCI Yeast Anticancer Drug Screen. Data for the mec2-1 strain (AID 157); settings: S. cerevisiae mec2-1 strain, stronger effect = higher value
In short: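 Strain: mec2-1 (DNA repair/cell cycle alteration). Compound exposure, then growth measured; inhibition expressed relative to vehicle.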

[7] = NCI Yeast Anticancer Drug Screen. Data for the rad14 strain (AID 159);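 also: 0% = growth of vehicle-treated control cultures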; settings: S. cerevisiae rad14 strain growth inhibition, stronger effect = higher value
In short: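 DNA repair-defective yeast, compound-exposed; % growth inhibition derived by comparison with vehicle-treated controls.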

[8] = NCI Yeast Anticancer Drug Screen. Data for the sgs1 mgt1 strain (AID 161);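 also: 0% = growth of cultures given vehicle only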; settings: S. cerevisiae sgs1 mgt1 strain, stronger effect = higher value
In short: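 Test agents were incubated with a DNA-repair-mutant yeast strain. Growth was then read and compared against vehicle-treated controls.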

[9] = NCI Yeast Anticancer Drug Screen. Data for the CLN2oe strain (AID 163);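 also: 0% = growth of vehicle-only control cultures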; settings: S. cerevisiae CLN2oe strain, stronger effect = higher value
In short: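 Growth of a genetically modified yeast strain is measured after compound exposure and compared with cultures given vehicle alone.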

[10] = NCI Yeast Anticancer Drug Screen. Data for the cln2 rad14 strain (AID 165);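 also: 0% = growth equal to vehicle treated cultures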; settings: S. cerevisiae cln2 rad14 strain, stronger effect = higher value
In short: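 Compounds are applied to the cln2 rad14 yeast strain, and growth is then compared with that of vehicle-treated cultures to give inhibition.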

[11] = NCI Yeast Anticancer Drug Screen. Data for the bub3 strain (AID 167); settings: S. cerevisiae bub3 mutant strain, stronger effect = higher value
In short: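 In this screen, a yeast mutant lacking normal mitotic checkpoint function is challenged with compound. Relative growth versus vehicle gives the inhibition value.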

[12] = NCI Yeast Anticancer Drug Screen. Data for the wt2 strain (AID 169);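 also: 0% = growth of vehicle-treated yeast cultures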; settings: S. cerevisiae wt2 strain growth inhibition, stronger effect = higher value
In short: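 This strain belongs to a panel of yeast strains with defined genetic alterations in DNA damage repair or cell cycle control. Compounds are applied, and growth inhibition is measured against vehicle-treated cultures.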

[13] = NCI Yeast Anticancer Drug Screen. Data for the mlh1 strain (AID 171);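 also: 0% = growth of vehicle-treated control cultures of the same strain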; settings: S. cerevisiae mlh1 strain growth inhibition, stronger effect = higher value
In short: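 Growth of the mutant yeast strain after compound exposure, expressed as inhibition relative to vehicle-only controls.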

[14] = NCI Yeast Anticancer Drug Screen. Data for the sgs1 strain (AID 173);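 also: 0% = growth of vehicle-only control cultures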; settings: S. cerevisiae sgs1 mutant, stronger effect = higher value
In short: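 Growth of a yeast strain bearing a defined genetic alteration is measured after compound treatment. Inhibition is expressed relative to vehicle-only controls.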

[15] = NCI Yeast Anticancer Drug Screen. Data for the mlh1 rad18 strain (AID 175); settings: S. cerevisiae mlh1 rad18 strain growth inhibition, stronger effect = higher value
In short: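 Read-out is yeast growth inhibition, calculated against vehicle-only controls. The compound was applied to a strain engineered with DNA damage repair alterations.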

[16] = NCI Yeast Anticancer Drug Screen. Data for the rad18 strain (AID 177); settings: S. cerevisiae rad18 mutant growth inhibition, stronger effect = higher value
In short: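 Growth of the mutant yeast strain after compound exposure, normalised to vehicle-only cultures.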

[17] = at 5.0 µM (retest, dose inferred, filed as 0.5)
[18] = at 50.0 µM (retest, dose inferred, filed as 5.0)

Cc1ccc(C)c(C(=N)c2ccccc2Cc2ccccc2)c1
growth inhibition ([1]; at 1.2 µM): -5%
growth inhibition ([1]; at 3.7 µM): 17%
growth inhibition ([1]; at 11.0 µM): 70% (active)
growth inhibition ([1]; at 33.0 µM): 94% (active)
growth inhibition ([1]; at 100.0 µM): 97% (active)
growth inhibition ([2]; at 1.2 µM): -3%
growth inhibition ([2]; at 3.7 µM): 10%
growth inhibition ([2]; at 11.0 µM): 35%
growth inhibition ([2]; at 33.0 µM): 90% (active)
growth inhibition ([2]; at 100.0 µM): 97% (active)
growth inhibition ([3]; at 1.2 µM): -4%
growth inhibition ([3]; at 3.7 µM): 2%
growth inhibition ([3]; at 11.0 µM): 31%
growth inhibition ([3]; at 33.0 µM): 84% (active)
growth inhibition ([3]; at 100.0 µM): 94% (active)
growth inhibition ([4]; at 1.2 µM): -3%
growth inhibition ([4]; at 3.7 µM): 37%
growth inhibition ([4]; at 11.0 µM): 75% (active)
growth inhibition ([4]; at 33.0 µM): 94% (active)
growth inhibition ([4]; at 100.0 µM): 97% (active)
growth inhibition ([5]; at 1.2 µM): -1%
growth inhibition ([5]; at 3.7 µM): 7%
growth inhibition [5, 17]: 60%
growth inhibition ([5]; at 11.0 µM): 71% (active)
growth inhibition ([5]; at 33.0 µM): 92% (active)
growth inhibition [5, 18]: 96% (active)
growth inhibition ([5]; at 50.0 µM): 98.4% (active)
growth inhibition ([5]; at 100.0 µM): 95% (active)
growth inhibition ([6]; at 1.2 µM): 2%
growth inhibition ([6]; at 3.7 µM): 12%
growth inhibition [6, 17]: 0%
growth inhibition ([6]; at 11.0 µM): 72% (active)
growth inhibition ([6]; at 33.0 µM): 95% (active)
growth inhibition [6, 18]: 94% (active)
growth inhibition ([6]; at 50.0 µM): 97.3% (active)
growth inhibition ([6]; at 100.0 µM): 97% (active)
growth inhibition ([7]; at 1.2 µM): 0%
growth inhibition ([7]; at 3.7 µM): 31%
growth inhibition ([7]; at 11.0 µM): 52%
growth inhibition ([7]; at 33.0 µM): 93% (active)
growth inhibition ([7]; at 100.0 µM): 98% (active)
growth inhibition [8, 17]: 62%
growth inhibition [8, 18]: 94% (active)
growth inhibition ([8]; at 50.0 µM): 97.5% (active)
growth inhibition ([9]; at 1.2 µM): -3%
growth inhibition ([9]; at 3.7 µM): 6%
growth inhibition ([9]; at 11.0 µM): 47%
growth inhibition ([9]; at 33.0 µM): 95% (active)
growth inhibition ([9]; at 100.0 µM): 98% (active)
growth inhibition [10, 17]: 18%
growth inhibition [10, 18]: 93% (active)
growth inhibition ([10]; at 50.0 µM): 93.4% (active)
growth inhibition ([11]; at 1.2 µM): 7%
growth inhibition ([11]; at 3.7 µM): 29%
growth inhibition [11, 17]: 13%
growth inhibition ([11]; at 11.0 µM): 77% (active)
growth inhibition ([11]; at 33.0 µM): 96% (active)
growth inhibition [11, 18]: 97% (active)
growth inhibition ([11]; at 50.0 µM): 97.4% (active)
growth inhibition ([11]; at 100.0 µM): 95% (active)
growth inhibition ([12]; at 1.2 µM): -1%
growth inhibition ([12]; at 3.7 µM): 42%
growth inhibition ([12]; at 11.0 µM): 78% (active)
growth inhibition ([12]; at 33.0 µM): 93% (active)
growth inhibition ([12]; at 100.0 µM): 97% (active)
growth inhibition ([13]; at 1.2 µM): 0%
growth inhibition ([13]; at 3.7 µM): 35%
growth inhibition ([13]; at 11.0 µM): 80% (active)
growth inhibition ([13]; at 33.0 µM): 92% (active)
growth inhibition ([13]; at 100.0 µM): 98% (active)
growth inhibition ([14]; at 1.2 µM): 8%
growth inhibition ([14]; at 3.7 µM): 60%
growth inhibition ([14]; at 11.0 µM): 86% (active)
growth inhibition ([14]; at 33.0 µM): 95% (active)
growth inhibition ([14]; at 100.0 µM): 97% (active)
growth inhibition [15, 17]: 45%
growth inhibition [15, 18]: 94% (active)
growth inhibition ([15]; at 50.0 µM): 98.2% (active)
growth inhibition ([16]; at 1.2 µM): -3%
growth inhibition ([16]; at 3.7 µM): 20%
growth inhibition ([16]; at 11.0 µM): 67%
growth inhibition ([16]; at 33.0 µM): 94% (active)
growth inhibition ([16]; at 100.0 µM): 96% (active)

CC(C(=O)N1C(=O)N(C(=O)C(C)C(O)c2ccccc2)C2CCCCC21)C(O)c1ccccc1 (stereo unspecified)
growth inhibition ([1]; at 1.2 µM): 5%
growth inhibition ([1]; at 3.7 µM): 8%
growth inhibition ([1]; at 11.0 µM): 11%
growth inhibition ([1]; at 33.0 µM): 11%
growth inhibition ([1]; at 100.0 µM): 19%
growth inhibition ([2]; at 1.2 µM): 2%
growth inhibition ([2]; at 3.7 µM): -1%
growth inhibition ([2]; at 11.0 µM): 7%
growth inhibition ([2]; at 33.0 µM): 3%
growth inhibition ([2]; at 100.0 µM): 12%
growth inhibition ([3]; at 1.2 µM): 0%
growth inhibition ([3]; at 3.7 µM): -3%
growth inhibition ([3]; at 11.0 µM): 0%
growth inhibition ([3]; at 33.0 µM): 2%
growth inhibition ([3]; at 100.0 µM): 3%
growth inhibition ([4]; at 1.2 µM): -4%
growth inhibition ([4]; at 3.7 µM): 0%
growth inhibition ([4]; at 11.0 µM): 1%
growth inhibition ([4]; at 33.0 µM): 1%
growth inhibition ([4]; at 100.0 µM): 29%
growth inhibition ([5]; at 1.2 µM): 0%
growth inhibition ([5]; at 3.7 µM): -9%
growth inhibition [5, 17]: -5%
growth inhibition ([5]; at 11.0 µM): -7%
growth inhibition ([5]; at 33.0 µM): 16%
growth inhibition [5, 18]: 8%
growth inhibition ([5]; at 50.0 µM): 97.1% (active)
growth inhibition ([5]; at 100.0 µM): 20%
growth inhibition ([6]; at 1.2 µM): 3%
growth inhibition ([6]; at 3.7 µM): 1%
growth inhibition [6, 17]: -7%
growth inhibition ([6]; at 11.0 µM): 2%
growth inhibition ([6]; at 33.0 µM): 14%
growth inhibition [6, 18]: -2%
growth inhibition ([6]; at 50.0 µM): 97.2% (active)
growth inhibition ([6]; at 100.0 µM): 24%
growth inhibition ([7]; at 1.2 µM): 2%
growth inhibition ([7]; at 3.7 µM): 1%
growth inhibition ([7]; at 11.0 µM): 4%
growth inhibition ([7]; at 33.0 µM): 9%
growth inhibition ([7]; at 100.0 µM): 20%
growth inhibition [8, 17]: -7%
growth inhibition [8, 18]: 11%
growth inhibition ([8]; at 50.0 µM): 97.5% (active)
growth inhibition ([9]; at 1.2 µM): 1%
growth inhibition ([9]; at 3.7 µM): -2%
growth inhibition ([9]; at 11.0 µM): 4%
growth inhibition ([9]; at 33.0 µM): 11%
growth inhibition ([9]; at 100.0 µM): 15%
growth inhibition [10, 17]: 87% (active)
growth inhibition [10, 18]: 14%
growth inhibition ([10]; at 50.0 µM): 96.5% (active)
growth inhibition ([11]; at 1.2 µM): -2%
growth inhibition ([11]; at 3.7 µM): -1%
growth inhibition [11, 17]: -13%
growth inhibition ([11]; at 11.0 µM): -2%
growth inhibition ([11]; at 33.0 µM): 1%
growth inhibition [11, 18]: -9%
growth inhibition ([11]; at 50.0 µM): 97.8% (active)
growth inhibition ([11]; at 100.0 µM): 4%
growth inhibition ([12]; at 1.2 µM): -2%
growth inhibition ([12]; at 3.7 µM): -1%
growth inhibition ([12]; at 11.0 µM): 1%
growth inhibition ([12]; at 33.0 µM): 7%
growth inhibition ([12]; at 100.0 µM): 29%
growth inhibition ([13]; at 1.2 µM): 0%
growth inhibition ([13]; at 3.7 µM): 0%
growth inhibition ([13]; at 11.0 µM): 1%
growth inhibition ([13]; at 33.0 µM): 11%
growth inhibition ([13]; at 100.0 µM): 26%
growth inhibition ([14]; at 1.2 µM): 2%
growth inhibition ([14]; at 3.7 µM): 2%
growth inhibition ([14]; at 11.0 µM): 0%
growth inhibition ([14]; at 33.0 µM): 23%
growth inhibition ([14]; at 100.0 µM): 46%
growth inhibition [15, 17]: 2%
growth inhibition [15, 18]: 1%
growth inhibition ([15]; at 50.0 µM): 97.2% (active)
growth inhibition ([16]; at 1.2 µM): 2%
growth inhibition ([16]; at 3.7 µM): 4%
growth inhibition ([16]; at 11.0 µM): 5%
growth inhibition ([16]; at 33.0 µM): 20%
growth inhibition ([16]; at 100.0 µM): 27%
